Measurements published in PubChem BioAssay (NCI).
This is part of a sample that, as a whole, favours compounds with a hit. Of some 79,000 tested, about 15% had one in any assay. Calls of active or inactive are those of the source. Cut-off read from the data, not from the text of the source: active = growth inhibition above about 70%; inactive = the rest.

Tests used:
[1] = NCI Yeast Anticancer Drug Screen. Data for the rad52 strain (AID 147);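 note: 0% = growth of vehicle-treated control cultures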; settings: S. cerevisiae rad52 mutant growth inhibition, active compounds read high
In short: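 Measured: yeast growth inhibition. System: strain with a defined DNA damage repair alteration. Reference: vehicle-treated control cultures.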

[2] = NCI Yeast Anticancer Drug Screen. Data for the wt1 strain (AID 149);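 note: 0% = growth of vehicle-treated wt1 cultures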; settings: S. cerevisiae wt1 strain (SPY 50644) growth inhibition, active compounds read high
In short: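 Compounds are added to wt1 yeast cultures. Growth is then measured. Inhibition is expressed relative to vehicle-treated controls.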

[3] = NCI Yeast Anticancer Drug Screen. Data for the rad50EPP+ strain (AID 151);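 note: 0% = growth of vehicle-treated control cultures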; settings: S. cerevisiae rad50 mutant strain, active compounds read high
In short: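 One strain with a rad50 alteration (rad50EPP+) was compound-treated, its growth then compared to that of vehicle controls.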

[4] = NCI Yeast Anticancer Drug Screen. Data for the mgt1 strain (AID 153); settings: S. cerevisiae mgt1 mutant growth inhibition, active compounds read high
In short: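 After exposure of the mgt1 yeast mutant to compound, growth was measured and reported as inhibition compared with vehicle controls.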

[5] = NCI Yeast Anticancer Drug Screen. Data for the rad50 strain (AID 155);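 note: 0% = growth of vehicle-only cultures of the same strain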; settings: S. cerevisiae rad50 strain growth inhibition, active compounds read high
In short: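 Inhibition values express reduced yeast growth in compound-treated cultures relative to vehicle-treated controls.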

[6] = NCI Yeast Anticancer Drug Screen. Data for the mec2-1 strain (AID 157); settings: S. cerevisiae mec2-1 strain, active compounds read high
In short: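 Test agents were screened against the mec2-1 yeast strain, with defined DNA repair or cell cycle alteration. Growth was scored as inhibition against vehicle-only controls.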

[7] = NCI Yeast Anticancer Drug Screen. Data for the rad14 strain (AID 159);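 note: 0% = growth of vehicle-treated control cultures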; settings: S. cerevisiae rad14 strain growth inhibition, active compounds read high
In short: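 A mutant yeast strain defective in DNA damage repair is treated with compound; inhibition of its growth is scored against untreated, vehicle-exposed cultures.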

[8] = NCI Yeast Anticancer Drug Screen. Data for the sgs1 mgt1 strain (AID 161);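 note: 0% = growth of cultures given vehicle only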; settings: S. cerevisiae sgs1 mgt1 strain, active compounds read high
In short: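 Test agents were incubated with a DNA-repair-mutant yeast strain. Growth was then read and compared against vehicle-treated controls.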

[9] = NCI Yeast Anticancer Drug Screen. Data for the CLN2oe strain (AID 163);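 note: 0% = growth of vehicle-only control cultures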; settings: S. cerevisiae CLN2oe strain, active compounds read high
In short: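 Here, growth inhibition in a cell-cycle-altered yeast strain after compound exposure was quantified against vehicle control growth.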

[10] = NCI Yeast Anticancer Drug Screen. Data for the cln2 rad14 strain (AID 165);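 note: 0% = growth equal to vehicle treated cultures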; settings: S. cerevisiae cln2 rad14 strain, active compounds read high
In short: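 Growth of compound-exposed yeast (cln2 rad14 genotype) measured and expressed as inhibition relative to vehicle.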

[11] = NCI Yeast Anticancer Drug Screen. Data for the bub3 strain (AID 167); settings: S. cerevisiae bub3 mutant strain, active compounds read high
In short: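 Steps: expose the mutant yeast strain to compound; grow alongside vehicle-treated cultures; measure growth; express inhibition against the vehicle cultures.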

[12] = NCI Yeast Anticancer Drug Screen. Data for the wt2 strain (AID 169);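 note: 0% = growth of vehicle-treated yeast cultures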; settings: S. cerevisiae wt2 strain growth inhibition, active compounds read high
In short: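 Genetically defined yeast strains from a DNA-repair/cell-cycle panel were used. Compound-exposed yeast growth was measured, and the inhibition was calculated relative to vehicle treatment.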

[13] = NCI Yeast Anticancer Drug Screen. Data for the mlh1 strain (AID 171);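 note: 0% = growth of vehicle-treated control cultures of the same strain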; settings: S. cerevisiae mlh1 strain growth inhibition, active compounds read high
In short: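 Here the genetically defined yeast mutant is grown with each compound, and the extent to which its growth falls below that of vehicle-exposed cells is reported.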

[14] = NCI Yeast Anticancer Drug Screen. Data for the sgs1 strain (AID 173);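 note: 0% = growth of vehicle-only control cultures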; settings: S. cerevisiae sgs1 mutant, active compounds read high
In short: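 Relative growth inhibition, referenced to vehicle, was determined in a yeast strain with a defined alteration affecting DNA damage repair or cell cycle control after compound exposure.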

[15] = NCI Yeast Anticancer Drug Screen. Data for the mlh1 rad18 strain (AID 175); settings: S. cerevisiae mlh1 rad18 strain growth inhibition, active compounds read high
In short: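 In this whole-cell yeast screen, a strain with altered DNA damage repair is challenged with compound, and its growth is measured against matched vehicle-treated controls.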

[16] = at 5.0 µM (retest, dose inferred, filed as 0.5)
[17] = at 50.0 µM (retest, dose inferred, filed as 5.0)

Measured: growth inhibition

CN(C)[C@@H]1C(=O)C(C(N)=O)=C(O)[C@@]2(O)C(=O)C3=C(O)c4c(O)cccc4C[C@H]3C[C@@H]12
active: [1]; at 33.0 µM 97% | [1]; at 100.0 µM 98% | [2]; at 33.0 µM 95% | [2]; at 100.0 µM 99% | [4]; at 33.0 µM 97% | [4]; at 100.0 µM 99% | [5]; at 33.0 µM 95% | [5]; [17] 99% | [5]; at 50.0 µM 85.1% | [5]; at 100.0 µM 99% | [6]; [16] 87% | [6]; at 33.0 µM 97% | [6]; [17] 99% | [6]; at 50.0 µM 91% | [6]; at 100.0 µM 99% | [7]; at 33.0 µM 98% | [7]; at 100.0 µM 99% | [8]; [17] 99% | [8]; at 50.0 µM 91% | [9]; at 33.0 µM 98% | [9]; at 100.0 µM 99% | [10]; [17] 99% | [10]; at 50.0 µM 84.7% | [11]; [16] 97% | [11]; at 33.0 µM 97% | [11]; [17] 99% | [11]; at 50.0 µM 89% | [11]; at 100.0 µM 99% | [12]; at 33.0 µM 99% | [12]; at 100.0 µM 99% | [13]; at 33.0 µM 97% | [13]; at 100.0 µM 99% | [14]; at 33.0 µM 98% | [14]; at 100.0 µM 99% | [15]; [17] 99% | [15]; at 50.0 µM 89.8%
inactive: [1]; at 1.2 µM -5% | [1]; at 3.7 µM -10% | [1]; at 11.0 µM 17% | [2]; at 1.2 µM -1% | [2]; at 3.7 µM 2% | [2]; at 11.0 µM 30% | [3]; at 1.2 µM -9% | [3]; at 3.7 µM -8% | [3]; at 11.0 µM 14% | [3]; at 33.0 µM 10% | [3]; at 100.0 µM 9% | [4]; at 1.2 µM 0% | [4]; at 3.7 µM -5% | [4]; at 11.0 µM 21% | [5]; at 1.2 µM -19% | [5]; at 3.7 µM -25% | [5]; [16] 7% | [5]; at 11.0 µM 9% | [6]; at 1.2 µM -5% | [6]; at 3.7 µM -4% | [6]; at 11.0 µM 1% | [7]; at 1.2 µM 0% | [7]; at 3.7 µM -5% | [7]; at 11.0 µM 44% | [8]; [16] 23% | [9]; at 1.2 µM -7% | [9]; at 3.7 µM -15% | [9]; at 11.0 µM 27% | [10]; [16] 61% | [11]; at 1.2 µM -8% | [11]; at 3.7 µM -7% | [11]; at 11.0 µM 5% | [12]; at 1.2 µM 9% | [12]; at 3.7 µM 14% | [12]; at 11.0 µM 52% | [13]; at 1.2 µM -13% | [13]; at 3.7 µM -11% | [13]; at 11.0 µM 36% | [14]; at 1.2 µM -7% | [14]; at 3.7 µM -9% | [14]; at 11.0 µM 26% | [15]; [16] 38%

C=C1CCC(O)C/C1=C/C=C1\CCCC2(C)C1CCC2C(C)CCCC(C)C (stereo unspecified)
active: [3]; at 100.0 µM 73% | [5]; [17] 84% | [6]; [17] 94% | [15]; [17] 93% | [15]; at 50.0 µM 82.9%
inactive: [1]; at 1.2 µM -22% | [1]; at 3.7 µM -3% | [1]; at 11.0 µM -11% | [1]; at 33.0 µM 4% | [1]; at 100.0 µM 49% | [2]; at 1.2 µM -26% | [2]; at 3.7 µM -16% | [2]; at 11.0 µM -12% | [2]; at 33.0 µM -15% | [2]; at 100.0 µM 4% | [3]; at 1.2 µM -16% | [3]; at 3.7 µM -20% | [3]; at 11.0 µM -22% | [3]; at 33.0 µM -8% | [4]; at 1.2 µM -21% | [4]; at 3.7 µM -15% | [4]; at 11.0 µM -7% | [4]; at 33.0 µM -21% | [4]; at 100.0 µM 52% | [5]; at 1.2 µM -18% | [5]; at 3.7 µM -9% | [5]; [16] 13% | [5]; at 11.0 µM 5% | [5]; at 33.0 µM 0% | [5]; at 50.0 µM 51.8% | [5]; at 100.0 µM 30% | [6]; at 1.2 µM -40% | [6]; at 3.7 µM -25% | [6]; [16] 12% | [6]; at 11.0 µM -18% | [6]; at 33.0 µM 2% | [6]; at 50.0 µM -9.05% | [6]; at 100.0 µM -15% | [7]; at 1.2 µM -14% | [7]; at 3.7 µM -27% | [7]; at 11.0 µM -23% | [7]; at 33.0 µM -23% | [7]; at 100.0 µM 38% | [8]; [16] 6% | [8]; [17] 57% | [8]; at 50.0 µM 54.9% | [9]; at 1.2 µM -11% | [9]; at 3.7 µM 8% | [9]; at 11.0 µM 2% | [9]; at 33.0 µM 6% | [9]; at 100.0 µM 39% | [10]; [16] 9% | [10]; [17] 19% | [10]; at 50.0 µM 4.95% | [11]; at 1.2 µM -25% | [11]; at 3.7 µM -23% | [11]; [16] 9% | [11]; at 11.0 µM -27% | [11]; at 33.0 µM -13% | [11]; [17] 69% | [11]; at 50.0 µM 24.1% | [11]; at 100.0 µM 7% | [12]; at 1.2 µM -8% | [12]; at 3.7 µM -14% | [12]; at 11.0 µM -18% | [12]; at 33.0 µM -27% | [12]; at 100.0 µM 22% | [13]; at 1.2 µM -24% | [13]; at 3.7 µM -26% | [13]; at 11.0 µM -26% | [13]; at 33.0 µM -5% | [13]; at 100.0 µM 18% | [14]; at 1.2 µM -23% | [14]; at 3.7 µM -6% | [14]; at 11.0 µM -25% | [14]; at 33.0 µM -13% | [14]; at 100.0 µM 35% | [15]; [16] 11%
